± gives the standard deviation of the averaged measurements. The full data set covers some 5,400 targets. This sample favours those with the largest changes.
Compound: Nc1nc2c(ncn2[C@@H]2O[C@H](COP(=O)(O)OP(=O)(O)OP(=O)(O)O)[C@@H](O)[C@H]2O)c(=O)[nH]1 [guanosine triphosphate]
Assay: NP40-soluble protein abundance relative to vehicle (solubility fold change) (ratio); higher = more soluble protein in presence of GTP
Experimental: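 Solubility proteome profiling in Jurkat crude lysate. Lysate was treated with Mg-GTP (0.1-10 mM) for 10 min at room temperature and 3 min at 37 °C, then solubilised with 0.8% NP40 and benzonase, followed by ultracentrifugation. Proteins were quantified by TMT10 LC-MS/MS; the value is the NP40-soluble abundance relative to the NP40-processed vehicle, from 3 independent experiments.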

UniProt P50395, sequence (P50395 whole entry, one chain of several): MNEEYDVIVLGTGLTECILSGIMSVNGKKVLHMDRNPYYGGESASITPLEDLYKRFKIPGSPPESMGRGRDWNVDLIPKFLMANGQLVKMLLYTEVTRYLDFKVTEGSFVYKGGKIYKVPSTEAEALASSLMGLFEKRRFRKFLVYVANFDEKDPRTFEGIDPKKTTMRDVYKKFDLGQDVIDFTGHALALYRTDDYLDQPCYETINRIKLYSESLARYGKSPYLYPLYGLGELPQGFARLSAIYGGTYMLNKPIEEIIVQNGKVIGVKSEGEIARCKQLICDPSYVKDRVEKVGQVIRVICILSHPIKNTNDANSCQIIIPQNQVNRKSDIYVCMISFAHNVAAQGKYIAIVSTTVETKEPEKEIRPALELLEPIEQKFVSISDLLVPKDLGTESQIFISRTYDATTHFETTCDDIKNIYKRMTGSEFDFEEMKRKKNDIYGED
UniProt P18065, sequence (P18065 whole entry): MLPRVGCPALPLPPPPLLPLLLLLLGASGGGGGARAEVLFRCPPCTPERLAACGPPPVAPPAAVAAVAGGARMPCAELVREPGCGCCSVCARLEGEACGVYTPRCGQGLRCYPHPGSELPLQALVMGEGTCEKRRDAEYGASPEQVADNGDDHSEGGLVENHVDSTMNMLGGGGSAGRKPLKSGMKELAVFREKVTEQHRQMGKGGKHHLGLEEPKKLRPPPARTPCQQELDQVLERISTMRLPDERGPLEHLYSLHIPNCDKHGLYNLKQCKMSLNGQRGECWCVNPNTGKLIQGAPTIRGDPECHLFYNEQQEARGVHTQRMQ
UniProt O43615, sequence (O43615 whole entry): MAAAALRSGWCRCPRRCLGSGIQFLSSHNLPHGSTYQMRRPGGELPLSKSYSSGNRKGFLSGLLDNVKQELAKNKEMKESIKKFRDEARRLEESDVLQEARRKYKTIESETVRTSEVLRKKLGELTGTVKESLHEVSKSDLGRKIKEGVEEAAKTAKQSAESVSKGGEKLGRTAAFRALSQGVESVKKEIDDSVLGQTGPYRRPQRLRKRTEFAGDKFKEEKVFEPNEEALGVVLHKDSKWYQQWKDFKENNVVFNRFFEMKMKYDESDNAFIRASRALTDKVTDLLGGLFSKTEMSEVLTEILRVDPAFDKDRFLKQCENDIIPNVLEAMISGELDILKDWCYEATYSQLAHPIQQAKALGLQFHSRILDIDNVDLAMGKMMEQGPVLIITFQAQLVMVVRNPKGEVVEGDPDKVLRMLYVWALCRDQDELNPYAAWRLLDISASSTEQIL
UniProt O43399, sequence (O43399 whole entry): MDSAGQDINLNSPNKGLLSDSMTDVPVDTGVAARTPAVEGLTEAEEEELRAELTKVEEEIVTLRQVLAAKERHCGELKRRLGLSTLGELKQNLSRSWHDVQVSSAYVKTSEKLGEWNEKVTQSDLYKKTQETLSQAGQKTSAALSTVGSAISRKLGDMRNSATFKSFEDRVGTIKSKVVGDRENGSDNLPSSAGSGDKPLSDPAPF

Target	NP40-soluble protein abundance (concentration: 0.1mM)	NP40-soluble protein abundance (concentration: 0.5mM)	NP40-soluble protein abundance (concentration: 1mM)	NP40-soluble protein abundance (concentration: 2mM)	NP40-soluble protein abundance (concentration: 4mM)	NP40-soluble protein abundance (concentration: 6mM)	NP40-soluble protein abundance (concentration: 8mM)	NP40-soluble protein abundance (concentration: 10mM)
ARPC1B (UniProt O15143)	1 ± 0.045	1.04 ± 0.056	0.933 ± 0.034	0.942 ± 0.062	0.928 ± 0.056	0.948 ± 0.04	0.923 ± 0.017	0.887 ± 0.012
IGFBP2 (UniProt P18065)	0.9 ± 0.042	0.884 ± 0.053	0.983 ± 0.035	0.997 ± 0.043	0.995 ± 0.028	0.934 ± 0.062	1.02 ± 0.054	1.05 ± 0.087
UniProt O43399|O43399-5|O43399-7	0.814 ± 0.11	0.76 ± 0.039	1 ± 0.15	0.946 ± 0.028	0.91 ± 0.03	0.916 ± 0.033	0.875 ± 0.16	1.08 ± 0.15
UniProt P50395|Q5SX86	0.966 ± 0.022	0.999 ± 0.023	0.916 ± 0.02	0.899 ± 0.0095	0.882 ± 0.012	0.89 ± 0.017	0.859 ± 0.04	0.829 ± 0.057
TIMM44 (UniProt O43615)	0.992 ± 0.035	0.989 ± 0.041	0.993 ± 0.057	0.946 ± 0.058	0.954 ± 0.09	0.914 ± 0.082	0.946 ± 0.058	0.93 ± 0.064
